Experimental data taken from PubChem BioAssay (NCI).
Where “and” joins values, the source holds several entries; their conditions need not be identical. Equal entries are not always repeated. The panel holds about 83,000 compounds, 20% with a hit somewhere; the sample as a whole holds those more often.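 Compound tested at a single concentration for 48 hours in 96-well plates; a percent growth value below 10 was scored as active.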 Calls of active or inactive are those of the source.

tested on: A498 renal; experiment: NCI-60 one-dose screen, 48 h (100 = growth as untreated, 0 = no growth, -100 = all killed); conditions: 4.75 µM
Method: Growth inhibition of the A498 human tumor cell line is measured as a screen for anti-cancer activity. Cells are grown in 96 well plates and exposed to the test compound for 48 hours. Compounds are tested at a single concentration, which is 10^-5 M for most compounds. The reported endpoint is percent growth (GI% or GIPRCNT), where numbers from 0 - 100% represent growth inhibition, and numbers from -100% - 0 represent cell death. For example, a value of 40 represents 60% growth inhibition. A value of 0 means no net growth occurred over the course of the experiment. A value of -40 indicates 40% of cells at the beginning of the experiment died by the end of the experiment. A value of -100 means all cells are dead at the end of the experiment.
NCI-60 Human Tumor Cell Lines Screen was performed using the standard one-dose NCI protocol, which is described in more detail at https://dtp.cancer.gov/discovery_development/nci-60/default.htm.
Compounds with GIPRCNT values below 10 were considered active. Activity score was based on GIPRCNT using the following formula: […]
Score is 0 for GIPRCNT values of 100 or above, 50 for GIPRCNT values of 0, and 100 for GIPRCNT values of -100.

Compound	growth
CC(=O)OCC1OC([S-])C(OC(C)=O)C(OC(C)=O)C1OC(C)=O.[Au+].c1ccc(CN2[CH-]N(Cc3ccccc3)C(c3ccccc3)=C2c2ccccc2)cc1	-14.7% (active)

same assay, conditions: 10 µM

Compound	growth
O=C(O)CCCc1ccc(N(CCCl)CCCl)cc1	115% (inactive) and 99.6% (inactive)
CC(=O)OCC1OC([S-])C(OC(C)=O)C(OC(C)=O)C1OC(C)=O.[Au+].c1ccc(CN2[CH-]N(Cc3ccccc3)C(c3ccccc3)=C2c2ccccc2)cc1	50.4% (inactive)

same assay, conditions: 10 µM unless noted

Compound	growth
O=C(O)C(F)F	84.4% (inactive)
Cn1cc(C(=O)C[n+]2ccccc2)c2ccccc21	84.8% (inactive)
O=[N+]([O-])c1cc(Cl)c(Cl)cc1Cl	104% (inactive)
CC12CCC3C(CCC4CC(O)CCC43C)C1CCC2=O (stereo not given)	162% (inactive)
CO/N=C1\CC[C@]2(C)[C@H]3CC[C@]4(C)C(=O)CC[C@H]4[C@@H]3C[C@@H]3SC(N)=N[C@@]32C1	98.9% (inactive)
O=C1NC(=O)C(=C/C=C/c2ccccc2)C(=O)N1	106% (inactive)
C[C@]12CCc3sc(Nc4ccc(F)cc4F)nc3C1=CC[C@@H]1[C@@H]2CC[C@]2(C)C(=O)CC[C@@H]12	77.8% (inactive)
CCCCCCCCCCCCCCCCCCn1cc[n+](C)c1	-50.9% (active) and -44.9% (active)
C/C(=N/OC(=O)N(C)C)c1ccc(Cl)c(Cl)c1	99.6% (inactive)
CC[C@H](C)[C@H](NC(=O)[C@H]1CCCCN1C)C(=O)N(C)[C@H](C[C@@H](OC(C)=O)c1nc(C(=O)NC23C4C5C2C2C3C4C52C(=O)OC)cs1)C(C)C (stereo not given in full)	3.94% (active)
O=C(O)c1cc([N+](=O)[O-])cc([N+](=O)[O-])c1	92.6% (inactive)
[N-]=[N+]=CC(=O)CCC(=O)C=[N+]=[N-]	110% (inactive)
c1ccc2c(c1)sc1ccccc12	113% (inactive)
CCN1C(=O)NC(=O)C(C)(N2C(=O)c3c(F)c(F)c(F)c(F)c3C2=O)C1=O (stereo not given)	99.2% (inactive)
N#CCC(=O)c1ccccc1	117% (inactive)
CC[C@H](C)[C@H](NC(=O)[C@H]1CCCCN1C)C(=O)N(C)[C@H](C[C@@H](OC(C)=O)c1cccc(C(=O)N[C@@H](Cc2ccccc2)C[C@H](C)C(=O)OC)n1)C(C)C	-5.01% (active)
O=[N+]([O-])c1ccc2scc3c4ccccc4nc-3c2c1	44.9% (inactive)
CCCN1C(=O)NC(=O)C(CC)(N2C(=O)c3c(F)c(F)c(F)c(F)c3C2=O)C1=O (stereo not given)	-85.3% (active)

Compound	growth
O=C/C=C/c1ccco1	96.9% (inactive)
CO[C@@H]([CH2][Hg][O]C(=O)c1ccccc1)[C@@H]([CH2][Hg][O]C(=O)c1ccccc1)OC	117% (inactive)
CC1(C)S[C@H]2CC[C@H]3OC(=O)[C@@H]1N23	93.1% (inactive)
O=NN1CCCCC1	88.1% (inactive)
CNC(=O)CCl	92.1% (inactive)
N#Cc1ccc(Cl)cc1	134% (inactive)
C[C@]12CC[C@H]3[C@@H](CC=C4c5nc(-c6ccc(Br)cc6)sc5CC[C@@]43C)[C@@H]1CC[C@@H]2O	107% (inactive)
CC[C@H](C)[C@H](NC(=O)[C@H]1CCCCN1C)C(=O)N(C)[C@H](C(=O)NC12CC(C(=O)N[C@@H](Cc3ccccc3)C[C@H](C)C(=O)OC)(C1)C2)C(C)C	112% (inactive)
C=CC[PH+](c1ccccc1)c1ccccc1.C=CC[PH+](c1ccccc1)c1ccccc1.[Pt+2].[S-]c1ncccn1.[S-]c1ncccn1	103% (inactive)
CC1(C)CN=C(NN=C(/C=C/c2ccc(C(F)(F)F)cc2)/C=C/c2ccc(C(F)(F)F)cc2)NC1	2.54% (active)
CCOC(=O)P(=O)(OCC)OCC	102% (inactive)
O=C=Nc1ccc(Br)cc1	94.2% (inactive)
COC(=O)C1=CO[C@@H](C)[C@@H]2CN3CCc4c([nH]c5cc(OC)ccc45)[C@@H]3C[C@H]12	68.6% (inactive)
COc1ccc(N)cc1N	122% (inactive)
CN(C)c1ccc(C=C2C(=O)NC(=O)NC2=O)cc1	58.2% (inactive)
Cc1ccc(N2CCN(CCC#N)CC2)cc1	137% (inactive)
CC1=C([Te]c2ccccc2)C(=O)c2ccccc2C1=O	-66% (active)
C[C@]12CC[C@@H](OC(=O)N(CCCl)N=O)C[C@@H]1CC[C@@H]1[C@@H]2CC[C@]2(C)C(=O)CC[C@@H]12	-10.1% (active)

same assay, conditions: 75 µM

Compound	growth
O=C(O)CCCc1ccc(N(CCCl)CCCl)cc1	68.5% (inactive)
